Measured values taken from PubChem BioAssay (EPA / NIEHS).
Inconclusive results are not listed. The source made the active and inactive calls. The calls were made as follows: active = hit-call score of the fitted dose curve at least 0.9, where 1 is the maximum; inconclusive = response in the unintended direction; inactive = score below 0.9.

Biological target: human Vitamin D Receptor (VDR), VDR (gene 7421) (UniProt P11473)
Test: ATG_VDR_TRANS: Attagene TRANS-FACTORIAL HepG2 Assay for human Vitamin D Receptor (VDR) (AID 2283022)
Method in brief: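 RT-PCR/capillary electrophoresis read-out of reporter mRNA induction in transiently transfected HepG2; 24 h dosing; chimeric NR-Gal4 (TRANS format); gain-of-signal fit against DMSO baseline.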

Sequence of human Vitamin D Receptor (VDR), VDR (gene 7421) (P11473 whole entry, looked up): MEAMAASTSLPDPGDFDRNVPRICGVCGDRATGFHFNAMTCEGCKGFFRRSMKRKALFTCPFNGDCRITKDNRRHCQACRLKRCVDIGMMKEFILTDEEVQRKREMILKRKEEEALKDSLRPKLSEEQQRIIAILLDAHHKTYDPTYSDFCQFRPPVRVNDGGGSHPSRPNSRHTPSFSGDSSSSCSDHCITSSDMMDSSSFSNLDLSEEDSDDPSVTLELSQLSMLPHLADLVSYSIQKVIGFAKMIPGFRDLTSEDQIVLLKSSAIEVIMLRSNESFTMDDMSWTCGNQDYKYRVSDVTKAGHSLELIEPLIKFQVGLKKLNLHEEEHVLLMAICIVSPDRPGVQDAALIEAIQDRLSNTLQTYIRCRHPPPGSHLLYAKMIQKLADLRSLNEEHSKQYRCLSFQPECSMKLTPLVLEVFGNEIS

| SMILES | outcome | AC50 |
| --- | --- | --- |
| Cc1cccc(C(C)(C)C)c1O | inactive |  |
| Cn1ccnc1 | inactive |  |
| CCCCCCCCCCCCCCCCCCOS(=O)(=O)O |  | 119 µM (active) |
| O=C(C=Cc1ccccc1)OCCc1ccccc1 | inactive |  |
| CCCCCCOc1ccc(N)cc1 | inactive |  |
| O=C(Nc1ccccc1)c1cc(Cl)ccc1O | inactive |  |
| C[Si](C)(C)N[Si](C)(C)C | inactive |  |
| C=CCOC(=O)c1ccc(C(=O)OCC=C)c(C(=O)OCC=C)c1 | inactive |  |
| CCCCCCCCCCCC(=O)OCC | inactive |  |
| CC(C)(C)N | inactive |  |
| O=C(O)c1ccc2c(c1)C(=O)OC2=O | inactive |  |
| CC1CC(=O)CC(C)(C)C1 (stereo unspecified) | inactive |  |
| C=Cc1cccc(C)c1 | inactive |  |
| O=C(O)CC(C(=O)O)S(=O)(=O)O (stereo unspecified) | inactive |  |
| CCCCOC(=O)CCC(C)=O | inactive |  |
| Cc1c(C(=O)c2c[nH]n(C)c2=O)ccc(S(C)(=O)=O)c1C1=NOCC1 | inactive |  |
| CC(=O)/C=C/C1C(C)=CCCC1(C)C (stereo unspecified) | inactive |  |
| CN1CCN(C)CC1 | inactive |  |

| SMILES | outcome | AC50 |
| --- | --- | --- |
| CC(=O)CCC=C(C)C | inactive |  |
| CCN1CCCC1=O | inactive |  |
| CC(=O)OC1CCCCC1 | inactive |  |
| CCOC(=O)[C@H](O)[C@@H](O)C(=O)OCC | inactive |  |
| CC1CCC(C(C)(C)S)C(=O)C1 (stereo unspecified) | inactive |  |
| CC(C)(CO)C(O)C(=O)NCCCO (stereo unspecified) | inactive |  |
| CC(=O)OCC=C(C)C | inactive |  |
| CCCCCCCCCCCCC | inactive |  |
| C=Cc1ccc(OC(C)=O)cc1 | inactive |  |
| COc1cc(C)ccc1O | inactive |  |
| OCCCc1ccccc1 | inactive |  |
| CC(C)CCOCc1ccccc1 | inactive |  |
| COCC(=O)O | inactive |  |
| O=C1CCCCC1C1CCCCC1 (stereo unspecified) | inactive |  |
| C=C(C)C(=O)OCC(O)COc1ccc(C(C)(C)c2ccc(OCC(O)COC(=O)C(=C)C)cc2)cc1 (stereo unspecified) | inactive |  |
| CC(C=O)c1ccccc1 (stereo unspecified) | inactive |  |
| CC(=O)CCC1=C(C)CCCC1(C)C | inactive |  |
| CC(C)(C)C1CCC(=O)CC1 | inactive |  |
